# Test results reported in PubChem BioAssay AID1445 (SRMLSC, 2008).
# In all, about 220,000 compounds went through this assay and about 910 (0.41%) were called active. The sample as a whole holds a higher share of actives than the screen did. Results with a measured potency or affinity are listed apart. A number with no mark means an inactive call.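 How the source made its calls: active means primary inhibition above the hit cutoff, then over 50% inhibition at one or more dose response concentrations (cut at about 23% in these data, passing the limit was not always enough); inconclusive means conflicting primary data, or primary hits not chosen for dose response; inactive means low primary inhibition, or under 50% at every dose.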
# Target: Aminopeptidase N (Plasmodium falciparum (isolate 3D7)) (UniProt O96935)
# Sequence (O96935 whole entry, looked up): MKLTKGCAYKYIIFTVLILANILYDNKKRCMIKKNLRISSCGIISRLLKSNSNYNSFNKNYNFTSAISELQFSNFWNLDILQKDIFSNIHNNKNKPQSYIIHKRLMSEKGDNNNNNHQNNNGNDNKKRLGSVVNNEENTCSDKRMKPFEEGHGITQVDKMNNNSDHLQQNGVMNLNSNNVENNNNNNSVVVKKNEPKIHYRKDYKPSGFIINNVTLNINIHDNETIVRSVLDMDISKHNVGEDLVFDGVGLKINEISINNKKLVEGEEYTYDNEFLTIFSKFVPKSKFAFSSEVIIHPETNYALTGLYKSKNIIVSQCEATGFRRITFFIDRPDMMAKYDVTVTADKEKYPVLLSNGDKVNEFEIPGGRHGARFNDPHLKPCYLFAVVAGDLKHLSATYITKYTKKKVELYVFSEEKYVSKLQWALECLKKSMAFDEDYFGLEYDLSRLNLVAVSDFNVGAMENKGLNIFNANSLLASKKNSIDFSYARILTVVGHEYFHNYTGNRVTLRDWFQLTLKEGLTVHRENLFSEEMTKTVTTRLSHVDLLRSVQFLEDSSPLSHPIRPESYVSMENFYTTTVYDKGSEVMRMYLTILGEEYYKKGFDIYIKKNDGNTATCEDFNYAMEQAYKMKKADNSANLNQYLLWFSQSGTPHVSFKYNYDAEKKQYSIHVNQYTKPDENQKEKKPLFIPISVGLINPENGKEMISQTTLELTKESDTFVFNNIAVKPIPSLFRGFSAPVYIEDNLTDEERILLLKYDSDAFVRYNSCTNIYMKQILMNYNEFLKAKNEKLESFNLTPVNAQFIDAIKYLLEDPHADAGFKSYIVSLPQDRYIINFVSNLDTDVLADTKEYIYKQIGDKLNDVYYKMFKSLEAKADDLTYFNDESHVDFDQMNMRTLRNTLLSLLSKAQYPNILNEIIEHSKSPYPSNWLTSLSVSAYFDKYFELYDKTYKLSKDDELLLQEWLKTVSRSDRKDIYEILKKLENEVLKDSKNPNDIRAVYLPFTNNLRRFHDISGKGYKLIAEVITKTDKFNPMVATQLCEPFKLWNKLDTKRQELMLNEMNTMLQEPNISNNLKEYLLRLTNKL
# Experiment: P. falciparum M1AAP inhibitors, biochemical, fluorogenic H-Leu-NHMec substrate, 1536-well (AID 1445);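 further: plate controls were DMSO full reaction for no effect and no enzyme background for full effect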
# Conditions: recombinant M1AAP, H-Leu-NHMec fluorogenic kinetic assay; at 30 µM, hits give high values unless noted
row,Compound,inhibition
1,Cc1ccc(-c2csc3ncn(CC(=O)N4CCOCC4)c(=O)c23)cc1C,16.1%
2,COc1cc([N+](=O)[O-])ccc1-c1ccc(/C=N/NC(N)=O)o1,0.13%
3,COc1ccc(/C=C2\N=C(SC)SC2=O)cc1OC,-0.19%
4,Cn1cc(CNC(=O)C2c3ccccc3Oc3ccccc32)cn1,13.7%
5,CCOc1cc(N2CCOCC2)c(OCC)cc1NC(=O)c1ccc(S(C)(=O)=O)cc1,9.02%
6,COc1ccc(/C=C/C(=O)NCc2cnn(C)c2C)cc1COc1ccc(Br)cc1,-0.2%
7,CCN(CC)Cc1c(O)c(Cl)cc2c(C)c(C)c(=O)oc12,23.6% (active)
8,CCn1cc(CNC(=O)CSc2nc(-c3ccc(OC)c(OC)c3)cc(C(F)(F)F)n2)c(C)n1,8.78%
9,CC(=O)COC(=O)C1CC(=O)N(c2ccc(C)c(C)c2)C1 (configuration not stated),3.99%
10,Cc1ccc(-c2nc3cc(N)ccc3o2)cc1,6.2%
11,O=C(O)CC(c1ccc(Cl)cc1)n1cccc1 (configuration not stated),8.45%
12,COc1cccc2c(=O)c3cccc(N)c3[nH]c12,17.7%
13,COc1ccc(S(=O)(=O)NCc2cc(-c3ccccc3Cl)no2)cc1,1.55%
14,CC(C)(C)NC(=O)C(=O)NNC(=O)COc1ccccc1,20.1%
15,COCC(=O)N(Cc1ccccc1)c1ccccn1,17.1%
16,CC(=O)Nc1ccc2nc(NC(=O)c3cccs3)sc2c1,4.98%
17,CCN(CC)Cc1oc(CO)cc(=O)c1O,5.8%
18,O=C(c1ccc(-c2ccccc2)cc1)C1CCCN(C(=O)Cn2cncn2)C1 (configuration not stated),8.56%
19,C=CCOc1c2ccc(C(=O)NCc3ccc(OC)cc3)cc2nn1C,15.3%
20,COc1ccc(N=CC2=C(O)CC(C)(C)CC2=O)cc1,13.6%
21,COc1ccccc1N1C(=O)c2ccc(C(=O)Nc3nccs3)cc2C1=O,7.44%
22,Cc1cccc(CN2CCN(CCCc3ccccc3)CC2)c1,-1.11%
23,C/C(=N\NC(=O)c1ccc(Br)cc1)C1C(=O)c2ccccc2C1=O,39.9%
24,CC(C)(C)NC(=O)CSc1nnc(Cc2ccccc2)n1CC1CCCO1 (configuration not stated),2.88%
25,COc1ccc(NC(=O)c2cnc(C)cn2)c2ncccc12,1.63%
26,O=[N+]([O-])c1cc(S(=O)(=O)Nc2ccccc2)ccc1NCc1cccnc1,6.72%
27,O=C(CSc1nnc(CCCN2C(=O)c3cccc4cccc(c34)C2=O)n1-c1ccccc1)N1CCCCC1,3.42%
